Data: PubChem BioAssay AID1347426 (Functional Genomics Laboratory (NCATS/FGL), 2020)
Hit rate of the full screen: of about 31,000 sequences, about 1,400 (4.5%) were called active. Many of the other results were omitted from the sample, so actives are more common in it than they were. A number with no mark means an inactive call.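 How the source made its calls: active means median seed-adjusted z-score above 1 or below -1; inactive means the rest.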

Experiment: Novel Modifiers of Survival Motor Neuron (SMN) Protein: Gene Identification via Genome-wide siRNA Screen
Details: HEK293T SMN2-luciferase reporter, siRNA knockdown, 72 h; actives lie on both sides
In short: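 Each of three siRNAs per gene is reverse-transfected (1 pmol) into reporter HEK293T cells whose luciferase output tracks SMN protein level. After 72 h culture, ONE-Glo luminescence is control-normalized, log10-transformed and MAD-standardized; Common Seed Analysis deprioritizes seed-driven hits.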

First: GCAGAAUUGGAGACGGAAATT against DNALI1
Second: CCAAAUUCCGCUCUCAUGATT against SFRS9
The median seed-adjusted z-score of the first is higher: 0.699 for the first, -0.144 for the second.

Compared with GGAUGAUCGAGACCAGUUUTT against XPO4, GCUGUUGACUCACAAUGAUTT against GCLM is lower in median seed-adjusted z-score: 0.616 for the first, 0.0509 for the second.

Compared with GCUUACGGCUUGUACCUGATT against SFRS17A, GGAAUUAUUACAAGGUAAATT against EIF3E is higher in median seed-adjusted z-score: -0.389 for the first, 0.549 for the second.

Compared with UCUCUUCAAUAUGUAUUUATT against HOXC9, GAAUCACCAUUUAAGUGCATT against PDE1C is lower in median seed-adjusted z-score: 0.395 for the first, 0.157 for the second.

First: GGGCUUAGGUGUGAUCAUUTT against USH2A
Second: CGUGCUUUGAGUACCCGAATT against TAT
The median seed-adjusted z-score of the first is lower: 0.0673 for the first, 0.257 for the second.

Going from CCUUAAGAGGGAUGAUAAATT against SAFB to CCCUCUCACCAUUACUUCATT against CRYAB, the median seed-adjusted z-score rises from -0.954 to 0.354.

First: CGAGGACGAUGACUGCUUATT against LRP8
Second: GCAAGAAGAGAUUAGCAAATT against EIF2C2
The median seed-adjusted z-score of the first is lower: -0.547 for the first, -0.183 for the second.

First: GACUGAUGCUUUGACUGAATT against NPTX2
Second: GGAGGAAUCUUGGUCCUUATT against SLC11A2
The median seed-adjusted z-score of the first is higher: 0.0558 for the first, -0.157 for the second.

Compared with AUAUCAGGCUGGUUUACAATT against PLA2G15, GGCUGUCCGACUCAACAUATT against SIGLEC12 is higher in median seed-adjusted z-score: 0 for the first, 0.226 for the second.

First: GCAAAUGGGAGGUUGGAAATT against ZIK1
Second: GGGAAGUGGUAAAUAAAGATT against MCM7
The median seed-adjusted z-score of the first is lower: -0.0627 for the first, 0.0993 for the second.

Compared with CAGUAUCUAUUCACAAUGATT against TRNT1, CCCUUCUUGUUUACAUGAATT against SLC25A43 is lower in median seed-adjusted z-score: 0.142 for the first, 0 for the second.

Compared with CAGGUAUAUCAAUUUUUCATT against PRICKLE3, GUAUCGAAGUGGAGACAAUTT against NELL1 is lower in median seed-adjusted z-score: 0.0332 for the first, -0.466 for the second.

Going from CCACGUGUUUCAAAGCAGATT against GPR172B to GGGUGCACCAGAAACAUUATT against VEZF1, the median seed-adjusted z-score rises from 0.184 to 0.974.

Going from GUAACAACAAAUACUCAUATT against KCTD10 to CAUACUUUUUGGAUAGACATT against MTX1, the median seed-adjusted z-score rises from -0.506 to -0.159.

First: GGACGAGACUCAGAGUCAUTT against CD93
Second: GCACGUACUUGAUUCAGCATT against ZNF34
The median seed-adjusted z-score of the first is lower: -0.0879 for the first, 0.0391 for the second.

Going from CAACAAGUGUCUAAAUGUUTT against GNG11 to AGUCAGAGUUGAACAGGUATT against AREG, the median seed-adjusted z-score rises from 0.00609 to 0.104.

Going from AGGCAAACGUGUUCGUGCATT against IGFALS to GUAUCACUCUUAGAAUCCATT against GP1BA, the median seed-adjusted z-score falls from 0.0888 to 0.0803.

Going from AGAUAGAAGGGACACCAUUTT against NDUFB3 to GGGCAGUUGAUGAACGAAUTT against COG2, the median seed-adjusted z-score rises from -0.00982 to 0.791.

Compared with GGUCUGCACUCAUCACUAUTT against MGAT4A, GAAAUAAGGUUUUUGCAAATT against CCL25 is lower in median seed-adjusted z-score: 0.134 for the first, 0.0698 for the second.

First: CACUAUUCCCAGAUCUUUATT against SMAD5
Second: GAAGCUGUGAGAUAGAGAATT against LCN8
The median seed-adjusted z-score of the first is lower: -0.701 for the first, 0.112 for the second.

First: GGAGAUACAUCACCGAGAATT against ELMO3
Second: GCUGAUGCAUUGCUCAUUATT against CCT6A
The median seed-adjusted z-score of the first is higher: -0.0898 for the first, -0.286 for the second.

Going from CCUCAGUUGGAGUUUCUAATT against TBCEL to AAGCACAACUUGACCGUGATT against USP20, the median seed-adjusted z-score falls from 0.567 to -0.369.

First: GGAGAAUGCAAUCCGCUUATT against SVIL
Second: CUAUAUGAAUCACUAUACATT against ZNF181
The median seed-adjusted z-score of the first is higher: 0.0852 for the first, -0.154 for the second.

First: GGACAGAGCAAAAACUUCUTT against DYRK4
Second: GUGUAAGAACUACUACAGATT against HPR
The median seed-adjusted z-score of the first is lower: -0.824 for the first, 0.237 for the second.

First: GUACCUCAAUUUAAUAUCUTT against UGCGL2
Second: CGGAAAGUACUUAAACGGATT against PIAS4
The median seed-adjusted z-score of the first is lower: -0.456 for the first, 0.265 for the second.

Going from CAAAUACAGUGAGGACAUUTT against GPR83 to CACUGAGAAUGCAUCCAAATT against CYP4B1, the median seed-adjusted z-score falls from 0.105 to -0.663.

First: CGGUCAUUUCGUCGAGAUATT against HSF5
Second: CCUCAACAGUGUCUACAUUTT against LYL1
The median seed-adjusted z-score of the first is higher: 0.369 for the first, -0.118 for the second.

Going from GAUAAAAGGUUACAAACGATT against HIF1AN to GCAGUGUAAUGGUAUCCGATT against VLDLR, the median seed-adjusted z-score rises from -0.0315 to 0.0487.

Compared with AGCGCAUGAUUGACAGUGATT against CACNG1, GCACUGUGCUCGGAAGUUATT against GLS2 is lower in median seed-adjusted z-score: -0.452 for the first, -0.793 for the second.

Going from CAGCAUACUUUAUCGCCUUTT against DICER1 to CCCAACAACUGGUAUCUUUTT against CD33, the median seed-adjusted z-score falls from 0.101 to -0.355.

Going from CAAUAGCUGAAAUAAUAGATT against KPNA3 to CAACUACACUGUCAACUACTT against DTX2, the median seed-adjusted z-score falls from 0.383 to 0.0597.

First: GGCUCAUUUUCGCCCUGUATT against CHP2
Second: GUUUGAGUGUGACACCUGUTT against ZNF71
The median seed-adjusted z-score of the first is higher: 0.364 for the first, -0.0193 for the second.

First: GGAAUACCUUAUUGAUGUATT against CST8
Second: GGUACCAACAAAUACGAUATT against INPP5J
The median seed-adjusted z-score of the first is lower: -0.0126 for the first, 0.223 for the second.

Compared with GAGACUGCACAACACGAUATT against TMEM11, AGUGAGAUUUGAAGAGAUUTT against ADC is lower in median seed-adjusted z-score: -0.00121 for the first, -0.157 for the second.

Compared with AAAAAUCGCUGGACAUGUATT against DNASE2B, CAAUACGAUUGGGACAUUATT against UXS1 is lower in median seed-adjusted z-score: 0.86 for the first, 0.25 for the second.

First: CAUUCGUUCUUACAAGGAATT against FMNL3
Second: GGGACGAUAUUUUAUGCAUTT against AHRR
The median seed-adjusted z-score of the first is higher: 0.481 for the first, -0.636 for the second.

First: GGGAAGAUCCUGUACAUCUTT against PER2
Second: CAUUUGGUCUAGACAGUUUTT against TDP1
The median seed-adjusted z-score of the first is higher: -0.113 for the first, -0.352 for the second.

First: GACCCGCUUUCUACCGUUATT against ENTPD4
Second: GCUUAUCCAUUGGAACUGUTT against NEK9
The median seed-adjusted z-score of the first is higher: 0.324 for the first, 0.0698 for the second.

Compared with GCAGGGCAGUAAUCCUCAUTT against DLX6, GCCUUGUCGAAUUCUGUCATT against FOXO3 is lower in median seed-adjusted z-score: 0.0275 for the first, -0.712 for the second.

Going from CCCAGUCUGUGAAACCGAATT against JMJD3 to GCUGCUGAAAGAUAUGAAATT against SPCS3, the median seed-adjusted z-score falls from 0.871 to 0.417.

First: GGAUAAACCUAUGCAUACATT against CCNF
Second: CCUCUUCCACCGCUACUUCTT against TREX2
The median seed-adjusted z-score of the first is higher: -0.435 for the first, -0.918 for the second.

First: GGCUCUUAAUAUUCGAAUATT against GPR22
Second: UGAUCAUUGUCCCUACAGATT against SERPINA3
The median seed-adjusted z-score of the first is higher: 0.705 for the first, 0.125 for the second.

Compared with UCCUCAAGAGUUCACCUAUTT against FCRL2, GCUAAACAGUUCGCAAGGATT against IGF2R is higher in median seed-adjusted z-score: -0.294 for the first, 0.274 for the second.

With GUAUGAGUGUGACCGGGAATT against MRC2 the median seed-adjusted z-score was -1.34 (active).
In the case of GCCUAUUCAGAACACCAAUTT against TBP, the median seed-adjusted z-score is reported as -1.25 (active).
For GCUCUAGGCUUCAAGGCAATT against CTSL3, the median seed-adjusted z-score was 1.07 (active).
With GGAACGAGGCAGAUAUGGATT against NMNAT2 the median seed-adjusted z-score was -1.58 (active).
With GAGCAACAGUCACCAGAUATT against MAT2A the median seed-adjusted z-score was -1.9 (active).
In the case of GCUCGGACUUCAACAACUATT against PPAP2C, the median seed-adjusted z-score is reported as -1.12 (active).
For CAGUGAUGGUUAAGAACGATT against A2M, the median seed-adjusted z-score was -1.96 (active).
In the case of GAGAAAUGCUUGGAGUCCATT against FKBPL, the median seed-adjusted z-score is reported as -1.11 (active).
For GGCUUGAGAGCUUACAUCATT against PPP2R5C, the median seed-adjusted z-score was 1.14 (active).
For GUUCUGCCCUCAUACCCUUTT against IL9R, the median seed-adjusted z-score was -1.33 (active).
With CCUGAAACCUCAGAACUUATT against PFTK2 the median seed-adjusted z-score was -1.16 (active).
For GAUGAUUCGUUGGUAUCUATT against GRIA2, the median seed-adjusted z-score was -1.02 (active).
For GCCCUAAACCUGCCGGAAATT against EVX1, the median seed-adjusted z-score was 1 (active).
With GUGUCGUCGUAGAAAGAGATT against WEE1 the median seed-adjusted z-score was -4.05 (active).
With GCCCUGGGUGGAUACUUGATT against PIM3 the median seed-adjusted z-score was -1.01 (active).
With CAGCAACCAAUGAUAUAUATT against POLR2K the median seed-adjusted z-score was -3.72 (active).
In the case of CGAACACCGGUGAGGUAUATT against SNRPD3, the median seed-adjusted z-score is reported as -2.69 (active).
With CGAGUGGACCUACGAGGAATT against ARID3C the median seed-adjusted z-score was -1.32 (active).
In the case of CCUCCUCUGCUUAUCGUAUTT against GLT8D1, the median seed-adjusted z-score is reported as 1.22 (active).
With GGUUCUUGGGUGAAGGACATT against CHGB the median seed-adjusted z-score was -1.29 (active).
For CGCUGUCUCGGGAGAGAAATT against SFRS3, the median seed-adjusted z-score was 2.74 (active).
In the case of GCUUUCCGAUGAUGAGAGATT against LEO1, the median seed-adjusted z-score is reported as 1.2 (active).
